Measured values published in PubChem BioAssay (NCATS).
Inconclusive results are not listed. Values without a mark were called inactive. Active and inactive are the calls of the source. Calls follow the shape of the dose curve; as a rule, active = well fitted inhibition curve with a large enough effect; inconclusive = small, poorly fitted or top-dose-only effect; inactive = flat fitted curve, though single readings scatter.

Target: Calcium and integrin-binding protein 1 (Homo sapiens) (UniProt Q99828)
Assay: Primary qHTS for Identification of Calcium Integrin Binding Protein 1 (CIB1) Competitor (AID 1508620);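 also: GST tagged CIB1 binding a fluorescein labelled alphaIIb integrin peptide tracer; top concentration of the series differs between compounds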
Conditions: CIB1-GST / FITC-alphaIIb peptide fluorescence polarization; series mostly up to 114 µM; activity change, negative = inhibition: at the top concentration
How it was run: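 CIB1-GST (1 uM final) and compound incubated 15 min at room temperature before adding FITC-alphaIIb peptide tracer (100 nM final). Competition for binding read by fluorescence polarization (ex 480, em 540) after another 15 min at room temperature.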
% is scaled to controls: 0 for no effect and ±100 for the full control effect.

Sequence of Calcium and integrin-binding protein 1 (Homo sapiens) (Q99828 whole entry, looked up): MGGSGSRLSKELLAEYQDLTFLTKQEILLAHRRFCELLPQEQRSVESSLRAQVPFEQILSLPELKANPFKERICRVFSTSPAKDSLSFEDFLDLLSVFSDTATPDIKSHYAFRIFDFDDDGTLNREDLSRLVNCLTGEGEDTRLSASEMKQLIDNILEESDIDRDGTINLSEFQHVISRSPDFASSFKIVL

| Compound | activity change, negative = inhibition | Potency |
| --- | --- | --- |
| Cc1cc2c(s1)c1cnn(Cc3ccc(C(=O)O)cc3)c(=O)c1n2C | -13.3% | – |
| CC(=O)N1CCN(c2ccc(NCc3cccc(C)c3)cc2)CC1 | -15.5% | – |
| CCOC(=O)C1CCN(C(=O)C(C)(C)NC(=O)Nc2ccc3sccc3c2)CC1 | -9.54% | – |
| Cc1c(C(=O)O)[nH]c2c1C(=O)CCC2 | -1.6% | – |
| Cc1ccc2oc(NC3=NC4(CCCC4)C4=C(CCCC4=O)N3)nc2c1 | -6.35% | – |
| Cc1cc(C)nc(NC(=S)N2CCN(c3nnc(C(F)(F)F)s3)CC2)c1 | -0.612% | – |
| C[n+]1cc(C(O)(c2ccccc2)c2ccccc2)n2ccccc21 | 2.91% | – |
| O=C(Nc1ccc(Cl)cc1)Nc1nnc(-c2ccncc2)s1 | 2.47% | – |
| Cc1cc2c(s1)c1cnn(Cc3cccc4cccnc34)c(=O)c1n2C | -1.07% | – |
| CC(=O)Nc1sc2c(c1-c1csc3ccccc13)CCNC2 | 12.3% | – |
| Cc1cccc(CNc2ccnc(-c3cc(C(F)(F)F)cc(C(F)(F)F)c3)n2)c1 | 3.85% | – |
| O=C1CCCC2=C1C(c1[nH]ncc1Cl)N=C(Nc1nc3cc(Br)ccc3o1)N2 (stereo not given) | -12.4% | – |
| COc1cc(O)c(C(CC(=O)N2CCCC(C(=O)N3CCCCC3)C2)c2ccc3c(c2)OCO3)c(OC)c1 (stereo not given) | -6.14% [at 228 µM] | – |
| C=CCNc1nnc(-c2cccc3ccccc23)o1 | 0.526% | – |
| O=C(OCC#CCSc1nnc(-c2cccc3ccccc23)o1)c1ccc(Br)cc1 | -1.14% | – |
| COc1cc(OC)cc(-c2nnc3n2N=C(c2ccc(OC)cc2OC)CS3)c1 | 11.3% | – |
| CCOc1ccc(CCNC(=O)c2cc3sccc3n2Cc2ccccc2)cc1OCC | 0.206% | – |
| Cc1ccc(OCCn2c(CCNC(=O)c3ccc(Br)cc3)nc3ccccc32)cc1 | 21.4% | – |
| C[C@H]1CN(S(=O)(=O)c2c(F)cccc2F)CCN1S(=O)(=O)c1ccc2c(c1)OCCO2 | -2.01% | – |
| COc1cccc(NC(=S)N2CCN(c3cc(C(F)(F)F)cc(C(F)(F)F)c3)CC2)n1 | 3.43% | – |

| Compound | activity change, negative = inhibition | Potency |
| --- | --- | --- |
| O=C(Nc1ccc(Cl)c(C(F)(F)F)c1)Nc1nnc(-c2cccnc2)s1 | 3.39% | – |
| N#Cc1nc(-c2cccc3ccccc23)oc1NCC#CCOC(=O)c1cccs1 | -17.4% | – |
| CC(C)c1ccccc1-c1ncc(F)c(NC2(c3ccc(-c4cccnc4)cc3)CC2)n1 | – | inactive |
| CN(CCC1CCCO1)c1ncnc2ccc(-c3ccc4c(c3)OCO4)cc12 (stereo not given) | -3.23% | – |
| Cc1cnc(-c2ccccc2C(C)C)nc1NCc1ccc(-c2nn[nH]n2)cc1 | -6.12% | – |
| COc1ccccc1-c1ncc(C)c(NCc2ccc(-c3cccnc3)cc2)n1 | -1.16% | – |
| CCCCCCNC(=O)Nc1nnc(-c2ccncc2)s1 | -5.35% | – |
| CC(=O)NC(C)c1cc(F)c2cccnc2c1O (stereo not given) | -25% | – |
| Cc1cc(NS(=O)(=O)c2ccc(NC(=O)Cc3ccc4ccccc4c3)cc2)no1 | -13.9% | – |
| Cc1cc(C)nc(NC(=S)N2CCN(c3ncccn3)CC2)c1 | -0.681% | – |
| CCOC(=O)c1cccc(NS(=O)(=O)c2ccc(NC(=O)Cc3ccc(Cl)c(Cl)c3)cc2)c1 | 0.405% | – |
| O=C1c2ccccc2C(=O)N1c1cnc2ccccc2c1 | 3.71% | – |
| COc1cccc(CNc2ccc(S(=O)(=O)Nc3ccccn3)cc2)c1O | -3.9% | – |
| CC(=O)NC(C)c1cc(Cl)c2ccccc2c1O (stereo not given) | -11.9% | – |
| CCOc1ccc(-c2csc(N3CCC(C(N)=O)CC3)n2)cc1 | 3.14% | – |
| O=S(=O)(c1ccccc1)N1CCN(c2nccc(-c3cccs3)n2)CC1 | 1.8% | – |
| N#Cc1c(-c2cccc([N+](=O)[O-])c2)no[n+]1[O-] | -7.22% | – |
| C[C@@H](NC(c1ccc(F)cc1)c1ccc2cccnc2c1O)c1ccccc1 (stereo not given in full) | – | inactive |
| O=S(=O)(Nc1cccc2cccnc12)c1ccc(Br)cc1 | -3.33% | – |
| O=[S+]([O-])(c1ccc2nsnc2c1)N1CCN([S+](=O)([O-])c2c(F)cccc2F)CC1 | -6.1% | – |
